# Assay results: PubChem BioAssay AID1852 (Sanford-Burnham Center for Chemical Genomics, 2009)
# Out of some 2,500 compounds screened, about 1,100 (44%) were called active. The set was probably picked from earlier hits. The list shows a part of the results. Values without a mark were called inactive.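 Rule for the calls: active = inhibition above 50% at 4 µM in the single-point screen; inactive = inhibition of 50% or less.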
# Test: TNF-a-driven NF-kB reporter inhibitors, primary screen, selectivity assay for NOD1/NOD2 signaling inhibitor project, cell-based, HEK293T NF-kB-Luc, luminescence (AID 1852)
# Conditions: TNF-a induced, 14 h, at 4 µM, stronger effect = higher value
row,SMILES,inhibition
1,N#CC(C#N)=C(Nc1ccc(F)cc1)SCc1cccc(F)c1,81.7% (active)
2,Cc1cc(C)cc(NC(=O)/C=C/c2ccc([N+](=O)[O-])s2)c1,-10.2%
3,Cc1cccc(C)c1OCC(=O)OC/C(O)=C(\C#N)c1nc2ccccc2[nH]1,101% (active)
4,O=[N+]([O-])c1ccc(Sc2cccc3cccnc23)c([N+](=O)[O-])c1,103% (active)
5,CS(=O)(=O)N1CCC(C(=O)Nc2cc(Cl)c(Cl)cc2Cl)CC1,30.2%
6,C=CCC1(CC=C)CCCN1C(=O)c1cc(COc2ccc(C)nc2)on1,52.5% (active)
7,Cc1c(C)n(Cc2ccccc2)c2ncnc(Cl)c12,42.6%
8,Cc1nn(Cc2ccccc2)c(Cl)c1C(=O)OC(C)C#N (stereo not drawn),40.7%
9,Nc1nc(CCl)nc(Nc2cccc3ccccc23)n1,44.3%
10,Cc1cccc(-c2nc(CSc3nc4c(c(=O)[nH]3)CCC4)c(C)o2)c1,37%
11,COc1ccc(-n2c(Cc3cccn3C)nnc2SCC(=O)Nc2cccc(F)c2)cc1,59.1% (active)
12,CCOC(=O)C(=Cc1ccc(OCc2ccc([N+](=O)[O-])cc2)c(OC)c1)C(=O)OCC,11.6%
13,Cc1ccc(/C=C/c2ccc(N(C)C)cc2)[n+](C)c1,28.5%
14,COCC1CCN(C(=O)c2cc(COc3cccc4cnccc34)on2)CC1,52.7% (active)
15,CN(C)c1ccnc2sc(C(N)=O)c(N)c12,83.5% (active)
16,COc1ccc(Nc2oc(COc3ccccc3OC)nc2C#N)cc1,77.8% (active)
17,Cn1c(=NC(=O)CCl)sc2ccccc21,37.1%
18,COc1ccc(C(C(=O)NC2CCCCC2)N(C(=O)CCl)c2ccccc2Cl)cc1 (stereo not drawn),6.2%
19,COc1ccccc1N1CCN(C(=S)Nc2ccc3nc(N4CCOCC4)cc(C)c3c2)CC1,38.6%
20,CS(=O)(=O)N1CCC(C(=O)Nc2cccc(Cl)c2)CC1,4.2%

row,SMILES,inhibition
1,COC(=O)c1ccc2c(=O)[nH]c(CCl)nc2c1,43.1%
2,CCC1CCCCN1S(=O)(=O)c1ccc(C(=O)Nc2nnc(-c3ccccc3Cl)o2)cc1 (stereo not drawn),70.3% (active)
3,CCOc1cccc(-c2c(C(=O)N/N=C(\C)c3ccccn3)nnn2-c2nonc2N)c1,66.7% (active)
4,Cc1ccc(OCC(=O)c2cc(C)n(Cc3cccs3)c2C)c([N+](=O)[O-])n1,68.2% (active)
5,CCC(Cc1ccccc1)NS(=O)(=O)c1ccc2c(c1)NC(=O)C(C)S2 (stereo not drawn),-1.2%
6,CCCCc1c(C)c(C#N)c2[nH]c3ccccc3n2c1=O,44.9%
7,C=C(CCC(=O)c1ccccc1)C(=O)c1ccccc1,-0.6%
8,CC1CCN(C(=O)c2ccc(S(=O)(=O)Cc3cc(F)ccc3F)c([N+](=O)[O-])c2)CC1,50.4% (active)
9,Cc1ccc(C(=O)N/N=C/c2ccc([N+](=O)[O-])s2)cc1,66.9% (active)
10,O=[N+]([O-])c1ccc(O)c(/C=N\N=C2c3ccccc3-c3ccccc32)c1,77% (active)
11,CCCCn1c(SCC(=O)Nc2nnc(C(C)C)s2)nc2c1c(=O)n(C)c(=O)n2C,54.3% (active)
12,C[C@@H]1C[C@@H]2O[C@H]2/C=C\C=C\C(=O)Cc2c(Cl)c(O)cc(O)c2C(=O)O1,96.5% (active)
13,O=C1/C(=C/c2ccncc2)CCC/C1=C\c1ccncc1,89.9% (active)
14,COc1ccc2sc3c(=O)[nH]c4ccccc4c3c2c1,54.1% (active)
15,Clc1c(Cl)c(Cl)c2n[nH]nc2c1Cl,26.8%
16,Cc1ccc(-c2nc3cccnc3s2)cc1NS(=O)(=O)c1ccc2c(c1)OCCO2,27.3%
17,CC(C)(C)OC(=O)CNC(=O)c1[nH]cnc1C(=O)NC1CCN(C(=O)OC(C)(C)C)CC1,-15.2%
18,O=C(Nc1nc(-c2ccccn2)cs1)c1ccc(Cl)s1,19.4%
19,CC(=O)N1CCCc2cc(S(=O)(=O)N3CCCC(C(=O)N4CCN(c5cc(C)ccc5C)CC4)C3)ccc21 (stereo not drawn),45.4%
20,CCN(CC)c1nc(N2CCOCC2)nc2ccccc12,2%

row,SMILES,inhibition
1,Cc1ccc(NC(=O)CSc2ncnc3ccccc23)cc1S(=O)(=O)N1CCCCC1,57.7% (active)
2,COc1cc(/C=C2\COC/C(=C\c3cc(OC)c(OC)c(OC)c3)C2=O)cc(OC)c1OC,106% (active)
3,C=C1CC2C(CCC3(C)C2CCC3(O)C(C)=O)C2(C)CCC(=O)C=C12 (stereo not drawn),13.6%
4,O=C(c1ccc(S(=O)(=O)c2ccc(F)cc2)c([N+](=O)[O-])c1)N1CCCCCC1,27.8%
5,Oc1[nH]c2ccccc2c1N=NC(=S)N1CCOCC1,94.8% (active)
6,CCC(=O)NC(c1cccs1)c1cc([N+](=O)[O-])c2cccnc2c1O (stereo not drawn),86.2% (active)
7,O=C(CN1CCN(Cc2ccccc2)CC1)N1N=CCC1c1ccccc1 (stereo not drawn),21.7%
8,O=C(CCl)N=c1sccn1Cc1ccccc1Cl,48.8%
9,O=C(Nc1ccc(Oc2cccc(C(F)(F)F)c2)nc1)c1cccs1,49.2%
10,Cc1c(C(=O)N2CCN(c3ccc(F)cc3)CC2)sc2ncnc(N3CCN(c4ccccn4)CC3)c12,15.6%
11,O=C(N/N=C/c1cccc2cccnc12)c1ccccc1O,53.1% (active)
12,NC(=O)c1sc2nc3c(c(-c4ccccc4)c2c1N)CCC3,96.6% (active)
13,Cc1ccc(S(=O)(=O)c2cc3ccccc3oc2=O)cc1,29.7%
14,CCCn1c(SCC(=O)Nc2nc3c(s2)CCCC3)nc2c1c(=O)n(C)c(=O)n2C,71.4% (active)
15,CCN(Cc1ccncc1)C(=O)CC1C(=O)NCCN1Cc1ccc(F)c(F)c1 (stereo not drawn),1.3%
16,Cc1cc(C(=O)CCl)c(C)n1CCc1ccc(F)cc1,55.6% (active)
17,CN(C)S(=O)(=O)Oc1ccc(C(=O)Nc2cccc(C(F)(F)F)c2)cc1,36.5%
18,O=C(CNC(=O)c1cccc(Br)c1)N/N=C/c1cc(Br)cc(Br)c1O,11.3%
